From PMC4552634, “A New Set of Chemical Starting Points with Plasmodium falciparum Transmission-Blocking Potential for Antimalarial Drug Discovery” (PLoS ONE, 2015)
The campaign covered roughly 13,000 compounds. About 3,200 (25%) showed an effect of 50% or more. Some of the results follow.

system: P. falciparum stage V gametocytes; design: BacTiter-Glo ATP luminescence viability of purified stage V gametocytes in 384-well plates, per cent inhibition versus DMSO; conditions: 48 h, 5 µM; inhibitor

Question: With `CO/C(=C\C=C\c1cc2cc(Cl)c(Cl)cc2[nH]1)C(=O)NCCCN1CCN(c2cccc(OCC(=O)Nc3ccccc3)c2)CC1` [TCMDC-139822] as the molecule, how does the “% Inhibition” value read?
Answer: -45.25%

Question: With `Nc1cnc(C#Cc2cc3ncnc(N(CCN4CCOCC4)c4ccc(OCc5cccc(F)c5)c(Cl)c4)c3s2)cn1` [TCMDC-134752] as the molecule, how does the “% Inhibition” value read?
Answer: 42.15%

Question: Which “% Inhibition” value does the source give for `O=C(Nc1ccc(-c2nc3ccccc3[nH]2)cc1)C1CCN(Cc2ccc(F)cc2)CC1` [TCMDC-124680] here?
Answer: 4.478%

Question: With `N#Cc1ccc2c(c1)CN(CCCCNC(=O)c1ccc(-c3ccccc3)cc1)CC2` [TCMDC-139091] as the molecule, how does the “% Inhibition” value read?
Answer: 8.247%

Question: With `COc1cccc(NC(=O)Nc2cc(-c3ccc4[nH]ncc4c3)cc3c2CNC3=O)c1` [TCMDC-133475] as the molecule, how does the “% Inhibition” value read?
Answer: 14.15%

Question: Which “% Inhibition” value does the source give for `COc1ccc(C(=O)CCC(=O)N(Cc2ccc(-c3ccc(CNCCc4ccc(S(C)(=O)=O)cc4)cn3)cc2)Cc2ccc3c(c2)OCO3)cc1F` [TCMDC-141514] here?
Answer: 67.48%

Question: With `Cc1ccc(CNc2cc(C(F)(F)F)nc(-c3ccc(S(C)(=O)=O)cc3)n2)cc1` [TCMDC-138598] as the molecule, how does the “% Inhibition” value read?
Answer: 20.79%

Question: With `CCn1ccc2c(N3CCCCS3(=O)=O)cc(C(=O)N[C@@H](Cc3ccccc3)[C@H](O)CNC3CCCCC3)cc21` [TCMDC-135314] as the molecule, how does the “% Inhibition” value read?
Answer: 53.3%

Question: How did the “% Inhibition” value turn out when `COc1ccccc1N1CCN(c2cccc(F)c2C#N)CC1` [TCMDC-124862] was run?
Answer: -55.85%

Question: With `O=C(Nc1ccc(C(F)(F)F)cc1)c1ccc(NCCCN2CCCCCC2)c([N+](=O)[O-])c1` [TCMDC-125681] as the molecule, how does the “% Inhibition” value read?
Answer: 11.61%

Question: How did the “% Inhibition” value turn out when `CS(=O)(=O)c1ccc(CCNCc2ccc(-c3ccc(CN(C(=O)c4ccco4)C4CCN(Cc5ccccc5)CC4)cc3)nc2)cc1` [TCMDC-141510] was run?
Answer: 87.45%

Question: Which “% Inhibition” value does the source give for `FC(F)(F)c1cccc(N2CCC(CN3CCC(c4c[nH]c5ccccc45)CC3)CC2)n1` [TCMDC-134280] here?
Answer: 19.45%

Question: How did the “% Inhibition” value turn out when `O=C(NC1CCCCN(Cc2ccccc2O)C1)c1cccc(C(F)(F)F)c1` (stereo not drawn) [TCMDC-141743] was run?
Answer: 0.3319%

Question: How did the “% Inhibition” value turn out when `O=C(N[C@@H](Cc1ccccc1)[C@H](O)CNCCC(F)(F)F)c1cccc(CCC2CC2)c1` [TCMDC-136611] was run?
Answer: -3.968%

Question: How did the “% Inhibition” value turn out when `CN(C)C(CNC(=O)c1cc(-c2ccncc2)c(-c2cc3ccccc3[nH]2)o1)c1ccccc1` (centres unmarked) [TCMDC-135864] was run?
Answer: 29.45%

Question: For `Cc1cc(N(C)C2CCN(C)C2)nc(Nc2ccccc2Cl)n1` (stereo not drawn) [TCMDC-137007], which “% Inhibition” value is on record?
Answer: 12.36%

Question: Which “% Inhibition” value does the source give for `O=C(/C=C/c1ccc(Cl)c(Cl)c1)NCCCCN1CCCN(C(=O)Nc2ccc(C(F)(F)F)cc2)CC1` [TCMDC-135930] here?
Answer: -28.77%

Question: For `CC[C@H]1CN(Cc2ccco2)CC[C@H]1CCCc1ccnc2ccc(O)cc12` [TCMDC-140336], which “% Inhibition” value is on record?
Answer: 6.613%

Question: With `CC(C)c1ccc(CN2CCC(CNC(=O)c3cc(-c4cccc(C(F)(F)F)c4)cs3)C2)cc1` (stereo not drawn) [TCMDC-134435] as the molecule, how does the “% Inhibition” value read?
Answer: 101.9%

Question: With `CN(C(=O)Nc1ccc(C(F)(F)F)cc1)C1CCN(CCCCCNC(=O)/C=C/c2ccc(Cl)c(Cl)c2)CC1` [TCMDC-139524] as the molecule, how does the “% Inhibition” value read?
Answer: 54.85%

Question: How did the “% Inhibition” value turn out when `CN(C)c1ccc(OCCCCCCOc2ccccc2)cc1` [TCMDC-138000] was run?
Answer: -96.23%

Question: Which “% Inhibition” value does the source give for `CC(Cc1ccc(OCCCCOc2ccccc2)cc1)NCCC1CCCN1C` (centres unmarked) [TCMDC-140017] here?
Answer: 116.2%

Question: With `FC(F)(F)c1ccc(COc2cc(Cl)ccc2Cn2ccnc2)cc1` [TCMDC-137640] as the molecule, how does the “% Inhibition” value read?
Answer: -9.557%

Question: Which “% Inhibition” value does the source give for `CC[C@@H]([C@@H](CC(C)C)C(=O)N[C@@H](CCCCNC(=O)OCc1ccccc1)C(=O)Nc1ccccn1)N(O)C=O` [TCMDC-137163] here?
Answer: 20.28%

Question: `COc1cccc(C(=O)Nc2ccc(Nc3nc(C)cc(N(C)C)n3)cc2)c1` [TCMDC-124720] was tested. Which “% Inhibition” value did it give?
Answer: -4.624%

Question: For `CO/C(=C\C=C\c1cc2cc(Cl)c(Cl)cc2[nH]1)C(=O)NCC(C)(C)CN(C)C` [TCMDC-139037], which “% Inhibition” value is on record?
Answer: -32.83%

Question: For `CCC(C)(C)NC(=O)C(c1cccc(OC)c1)N(C(=O)CNC(=O)c1cccs1)c1ccc2c(c1)OCCO2` (centres unmarked) [TCMDC-125637], which “% Inhibition” value is on record?
Answer: 1.141%

Question: For `Cc1cccc2nc(-c3ccc(-c4ccc(C(=O)NCCN5CCCC5)cc4)cc3)[nH]c12` [TCMDC-132320], which “% Inhibition” value is on record?
Answer: 6.886%

Question: Which “% Inhibition” value does the source give for `Cc1[nH]c2ccccc2c(=O)c1-c1ccc(Cl)cc1` [TCMDC-137172] here?
Answer: 25.44%

Question: With `CC(C)(O)CC(C)(C)c1cc(Cl)ccc1O` [TCMDC-131708] as the molecule, how does the “% Inhibition” value read?
Answer: -16.74%

Question: For `CC(C)[C@H]1CC[C@H](C)C[C@@H]1OC(=O)N[C@@H](Cc1ccc(O)cc1)C(=O)NC1CCN(Cc2ccc(OCCCN(C)C)cc2)C1` (some centres unmarked) [TCMDC-140497], which “% Inhibition” value is on record?
Answer: 106.1%

Question: With `O=S(=O)(c1cc(Cl)ccc1Cl)N1CCCCC(c2ccc(C(F)(F)F)cc2)=N1` [TCMDC-134538] as the molecule, how does the “% Inhibition” value read?
Answer: -6.074%

Question: `COc1ccc2nccc([C@@H](O)CN3C4CCC3CC(NCc3ccc5c(n3)NC(=O)CS5)C4)c2n1` (some centres unmarked) [TCMDC-134697] was tested. Which “% Inhibition” value did it give?
Answer: 50.82%

Question: For `FC(F)(F)c1ccc2[nH]c(-c3cccc(-c4ccc(CNCC5CCCO5)cc4)c3)nc2c1.O=C(O)C(F)(F)F` (stereo not drawn) [TCMDC-133103], which “% Inhibition” value is on record?
Answer: -16.51%

Question: How did the “% Inhibition” value turn out when `C=CCc1cc(Br)ccc1OCCCOc1c(N)nc(N)nc1N` [TCMDC-131367] was run?
Answer: 16.05%

Question: How did the “% Inhibition” value turn out when `COc1cccc(NC(=O)Cn2c(C)c(C#N)c3ccccc32)c1` [TCMDC-125424] was run?
Answer: 84.65%

Question: For `Cc1nc2ccc3ccc(CNc4ccc(C(=O)CC(CCC(=O)O)C(=O)O)cc4)cc3c2c(=O)[nH]1` (centres unmarked) [TCMDC-137855], which “% Inhibition” value is on record?
Answer: 12.05%

Question: With `CCN(CC)CCN(Cc1ccc(-c2ccc(C(F)(F)F)cc2)cc1)C(=O)Cn1cc(CCCc2cccc(F)c2F)c(=O)c2ccccc21` [TCMDC-141331] as the molecule, how does the “% Inhibition” value read?
Answer: 81.22%

Question: Which “% Inhibition” value does the source give for `Cc1cc(N[C@@H](Cc2ccccc2)C(=O)NC2CCCC2)nc(Nc2ccccc2)n1` [TCMDC-134856] here?
Answer: 16.45%

Question: With `COc1ccc(-c2cccc(NC(=O)c3ccc(Cl)cc3)c2)cc1CNC(C)C` [TCMDC-132603] as the molecule, how does the “% Inhibition” value read?
Answer: 87.48%

Question: With `COc1ccc(CN2CCC(Oc3cccc(NC(=O)c4ccc(C(F)(F)F)cc4)c3)CC2)cc1` [TCMDC-133735] as the molecule, how does the “% Inhibition” value read?
Answer: -21.77%

Question: `CN1C(=O)C(=O)N(CCCCCON=C(N)N)C1=S` [TCMDC-139249] was tested. Which “% Inhibition” value did it give?
Answer: 12.53%

Question: With `CN(C)c1ccc(-c2ccc(C(=O)NC3CCN(Cc4cccc(C(F)(F)F)c4)CC3)s2)cc1` [TCMDC-134365] as the molecule, how does the “% Inhibition” value read?
Answer: -28.78%

Question: With `COc1cc(Nc2ccnc3cc(-c4nccs4)ccc23)ccc1OCCCc1nc2ccccc2[nH]1` [TCMDC-138339] as the molecule, how does the “% Inhibition” value read?
Answer: -6.497%

Question: For `COc1ccc(-c2csc(C(=O)NC3CCC(N4CCC(c5ccccc5C)CC4)CC3)c2)cc1` (centres unmarked) [TCMDC-134109], which “% Inhibition” value is on record?
Answer: 30.06%

Question: `COc1ccc(CCNc2nc(NCCc3cnc[nH]3)nc(NCc3cccc4ccccc34)n2)cc1OC` [TCMDC-139244] was tested. Which “% Inhibition” value did it give?
Answer: 77.02%

Question: Which “% Inhibition” value does the source give for `COc1ccc2nccc([C@@H](O)CN3CCC(NCc4ccc(OC)c(NC=O)c4)CC3)c2c1` [TCMDC-141568] here?
Answer: 1.46%

Question: Which “% Inhibition” value does the source give for `CC(C)N1CCN(C(CN2CCN(CCCOc3ccc4nonc4c3)CC2)c2ccc(F)cc2)CC1` (centres unmarked) [TCMDC-135500] here?
Answer: 92.96%

Question: Which “% Inhibition” value does the source give for `CC(=O)Nc1ccc(CN2CCC(NC(=O)c3ccc(-c4cccc(Cl)c4)s3)CC2)cc1` [TCMDC-134334] here?
Answer: 14.56%

Question: How did the “% Inhibition” value turn out when `Fc1ccc2[nH]c(-c3cccc(-c4ccc(CNCc5cnn(-c6ccccc6)n5)cc4)c3)nc2c1.O=C(O)C(F)(F)F` [TCMDC-132973] was run?
Answer: -12.58%

Question: For `O=C(Nc1ccc(Cn2ncc(N3CCCNCC3)c(Cl)c2=O)cc1)Nc1cc(Cl)cc(Cl)c1` [TCMDC-133326], which “% Inhibition” value is on record?
Answer: -9.301%

Question: Which “% Inhibition” value does the source give for `CCc1nc2nc(C)cc(Nc3ccc4c(c3)OCCO4)n2n1` [TCMDC-125299] here?
Answer: -0.3909%

Question: With `COc1cc(Cc2cnc(N)nc2N)cc(OCCCN2C(=O)c3ccccc3C2=O)c1OC` [TCMDC-137365] as the molecule, how does the “% Inhibition” value read?
Answer: 18.85%

Question: Which “% Inhibition” value does the source give for `CCc1cn2c3c(cc(C(=O)N[C@@H](Cc4ccccc4)[C@H](O)CNC4CCCCC4)cc13)N(C)S(=O)(=O)C2` [TCMDC-135389] here?
Answer: 12.74%

Question: `O=c1cc(NCCCNCc2cc3ccccc3s2)[nH]c2ccccc12` [TCMDC-140234] was tested. Which “% Inhibition” value did it give?
Answer: -96.03%

Question: How did the “% Inhibition” value turn out when `Cc1cc(NCCCN2CCCC2=O)n2c(nc3ccccc32)c1C#N` [TCMDC-124485] was run?
Answer: -25.7%

Question: Which “% Inhibition” value does the source give for `O=C(NCCCN(Cc1ccc(F)cc1)c1ccccn1)C(c1cc2ccccc2o1)N1CCN(C(c2ccccc2)c2ccccc2)CC1` (centres unmarked) [TCMDC-141022] here?
Answer: 15.04%

Question: For `c1ccc(CCNCc2ccc(-c3ccc(CNc4ccc5ncccc5c4)cc3)cc2)cc1` [TCMDC-140725], which “% Inhibition” value is on record?
Answer: -47.08%

Question: For `Nc1nc(-c2ccccn2)nc(-n2nc(-c3cccc(C(F)(F)F)c3)cc2N)n1` [TCMDC-134026], which “% Inhibition” value is on record?
Answer: 76.36%

Question: Which “% Inhibition” value does the source give for `Cc1cc(NC(=O)Nc2ccc(C#N)cc2)c2ccccc2n1` [TCMDC-138956] here?
Answer: 16.86%

Question: How did the “% Inhibition” value turn out when `CC(C)COc1ccc(Cl)cc1Cc1ccc(-c2nc3ccc(CCN4CCCC4)cc3[nH]2)o1` [TCMDC-136890] was run?
Answer: 21.95%

Question: For `CCOC(=O)c1c(C)noc1Nc1ccc(OC)cc1` [TCMDC-131521], which “% Inhibition” value is on record?
Answer: -6.953%

Question: For `Cc1ccc(NC(=O)c2ccc(C(=O)NC3CCN(CC4CCCCC4)CC3)cc2)cc1` [TCMDC-136747], which “% Inhibition” value is on record?
Answer: -26.65%

Question: Which “% Inhibition” value does the source give for `CC(=O)Nc1nc(C(=O)Nc2cccc(-c3ccc4c(cnn4CC4CC4)c3)c2)cs1` [TCMDC-133147] here?
Answer: 49.64%

Question: `COc1ccc(CNCc2ccc(-c3ccc(-c4nc5cccc(C)c5[nH]4)cc3)cc2)cc1.O=C(O)C(F)(F)F` [TCMDC-132720] was tested. Which “% Inhibition” value did it give?
Answer: -4.275%

Question: Which “% Inhibition” value does the source give for `O=C1NCN(c2ccc(O)cc2)C12CCN(CCCC(c1ccc(F)cc1)c1ccc(F)cc1)CC2` [TCMDC-138052] here?
Answer: -32.4%

Question: For `COc1cc(CN2CCC(C(=O)Nc3ccc(-c4cccc(C)c4)cc3)CC2)ccc1O` [TCMDC-124633], which “% Inhibition” value is on record?
Answer: 46.38%

Question: For `CN1CCN(CC(=O)Nc2ccc(-c3cccc(-c4nc5ccc(C(F)(F)F)cc5[nH]4)c3)cc2)CC1` [TCMDC-136981], which “% Inhibition” value is on record?
Answer: 72.32%
